# CHO-K1 Ca antag = nonselective inhibitor or artifact in parental CHO-K1 cells; ATP-induced calcium, Fluo-8 fluorescence; 0.6% of 360,000 active; inhibition, % at 3 µM;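 active means inhibition above a per-plate cutoff, the plate's mean sample inhibition plus 3 SD, cut at about 24% in these data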;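 further: 0% = DMSO plus EC80 ATP and 100% = DMSO alone without ATP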
# NTR1 ag = agonists of human neurotensin receptor NTR1; P30989; NTR1-U2OS beta-arrestin-GFP spot imaging, agonist mode; activation, % at 20 µM; 0.17% of 330,000 active; AID 493036;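 active means activation at or above 40% of the spot to cytoplasm intensity ratio, with at least 20 cells analyzed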;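 further: 0% = DMSO without peptide and 100% = 100 nM NTR1 peptide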
# Target sequence (P30989 whole entry, looked up): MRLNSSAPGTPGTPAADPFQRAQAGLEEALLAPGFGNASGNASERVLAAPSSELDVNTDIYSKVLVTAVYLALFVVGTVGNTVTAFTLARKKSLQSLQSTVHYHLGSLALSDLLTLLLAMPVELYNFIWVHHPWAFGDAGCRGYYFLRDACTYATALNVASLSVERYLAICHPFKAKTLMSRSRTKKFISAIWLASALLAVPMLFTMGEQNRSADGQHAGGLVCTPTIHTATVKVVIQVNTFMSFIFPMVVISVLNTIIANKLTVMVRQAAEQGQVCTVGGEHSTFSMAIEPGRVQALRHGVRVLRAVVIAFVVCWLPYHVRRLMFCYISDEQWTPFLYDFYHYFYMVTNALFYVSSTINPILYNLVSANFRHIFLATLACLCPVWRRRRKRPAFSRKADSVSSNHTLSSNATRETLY
# CHO-K1 Ca PAM = counter-screen for M1 PAMs: effect in parental CHO-K1 cells; AID 602247; ATP EC20, Fluo-8 calcium fluorescence; 0% at ATP EC20, 100% at ATP max; activation, % at 3 µM; 0.02% of 360,000 active;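 active means activation above the run cutoff, the mean activation of all test compounds plus 3 SD, cut at about 40% in these data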;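 further: peak over basal fluorescence ratio in a 140 s read after ATP addition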
# ANO1 block = mouse TMEM16A channel inhibition, primary screen; 1.2% of 310,000 active; AID 588511; Q8BHY3; normalized B-score (activity score, 25-100; higher = stronger inhibition) at 10 µM; HEK293 TMEM16A/YFP iodide influx fluorescence, ionomycin;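 active means ratio plate-corrected score three or more library SD toward inhibition, starting fluorescence score within five deviations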;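 further: score derived from kinetic fluorescence span divided by baseline fluorescence per well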
# M1 ag parental = M1 agonist counterscreen hit in parental CHO-K1 cells | Fluo-8 calcium fluorescence; scaled to maximal ATP response, vehicle zero | AID 602248 | activation, % at 3 µM | 0.48% of 360,000 active; in the data active means activation above about 15%;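 further: untransfected CHO-K1 host cells lacking M1 receptor as counterscreen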
# TMEM16A act = mouse TMEM16A channel activation, primary screen; Q8BHY3; HEK293 TMEM16A/YFP-H148Q/I152L, iodide quench fluorescence; hits give low values; B-score at 10 µM; 0.3% of 340,000 active; AID 623877;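 active means fluorescence-ratio B-score plate-corrected deviation score at least 3 library SD below zero, with starting fluorescence score within 5 deviations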;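 further: channel opened by trigger with iodide after compound preincubation; score built on the fluorescence ratio of max minus min over baseline; more negative score means more quench and so TMEM16A activation or potentiation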
# * hit, by the source's call; i = inactive; x = not tested or not shown. Compounds with a hit are over-represented: about 2.2% of the library has one in this group of screens.
SMILES,CHO-K1 Ca antag,NTR1 ag,CHO-K1 Ca PAM,ANO1 block,M1 ag parental,TMEM16A act
COc1ccc(/C=C/C(=O)NC(=S)NN2CCCCC2c2cccnc2)cc1OC (stereo not given),-7,0,28,i,1,-4.6*
O=C(Nc1ccc(O)cc1)c1ccccc1OCc1ccccc1,-3,7,12,i,16*,i
COC(=O)C1OC(OC2CC[C@]3(C)C(CC[C@@]4(C)[C@@H]3CC=C3[C@@H]5CC(C)(C)CC[C@]5(C(=O)OC5OC(CO)C(O)C(O)C5O)CC[C@]34C)C2(C)C)C(O)C(O)C1O[C@H]1OCC(O)C(O)C1O (stereo not given in full),1,2,-3,x,0,x
Fc1ccc(-n2nnc(-c3cccnc3)n2)cc1,-12,1,17,i,1,i
O=C(NNS(=O)(=O)c1ccc(F)cc1)c1ccccc1F,-9,0,20,i,3,i
CC1(CCc2ccc3c(c2)OCO3)NCCc2c1[nH]c1ccccc21 (stereo not given),5,6,-3,i,21*,i
CCc1ccc(-n2cccc2/C=C2/C(=N)N3C(=NC2=O)SN=C3S(C)(=O)=O)cc1,5,3,8,100*,1,i
O=C(CCCCCN1C(=O)CCC1=O)Nc1ccc(Cl)c(C(F)(F)F)c1,-32,-2,11,i,17*,i
COc1ccc(-c2nn(-c3ccccc3)cc2C(=O)N/N=C/c2ccc([N+](=O)[O-])o2)cc1,-12,24,18,i,0,-6.9*
CN(C)c1ccc(C(=O)/C=C/c2ccc(Br)cc2)cc1,-12,0,15,i,1,i
O=C(Nc1cccc(C(=O)N2CCOCC2)c1)C1CCCCC1,6,x,-12,x,0,x
O=c1c2ccccc2nc2n1CCC2,-7,-1,6,i,0,i
COc1cccc(NC(=O)Cn2c3ccccc3c3nc4n(c(=O)c32)CCCS4)c1,7,1,-30,i,1,-52*
COc1ccc(N(C(=O)c2cccc([N+](=O)[O-])c2)S(=O)(=O)c2ccc3c(c2)n(C)c(=O)n3C)cc1,4,8,9,100*,1,i
COc1ccccc1C(=O)OCC(=O)NC(C)CCc1ccccc1 (stereo not given),-7,-1,-8,i,0,i
Cc1nc(C(F)(F)F)ccc1C(=O)N1CCC1(C)C(=O)NS(=O)(=O)c1cccc(C#N)c1 (stereo not given),1,x,12,x,0,x
Cc1ccc(OCc2cn3cccnc3n2)cc1,67*,-1,-4,i,95*,i
COc1ccc(C(=O)NNC(=S)NC(=O)c2ccc(OC)cc2)cc1,6,0,1,i,34*,i
COc1ccccc1CNC(=O)c1ccccc1OCc1ccc(F)cc1,-10,11,44*,i,42*,i
COc1ccc(NC(=O)CC2Nc3cc(C)c(C)cc3NC2=O)c([N+](=O)[O-])c1 (stereo not given),-4,0,1,i,0,-5*
CC1(C(=O)CSc2nc3ccccc3s2)CCC(=O)O1 (stereo not given),-3,-1,9,100*,0,i
Cc1cc(C)c(S(=O)(=O)NC(CC(=O)O)c2cccc([N+](=O)[O-])c2)c(C)c1 (stereo not given),25*,0,-14,i,0,i
CC1=CC2=C(C=O)C(=O)C(C)(O)C(O)C2=CO1 (stereo not given),-14,x,16,x,0,x
COc1ccc(NC(=O)CN(Cc2ccccc2)Cc2ccccc2)cc1S(N)(=O)=O,-7,-1,14,i,2,i
CN(Cc1ccc(Cl)cc1)C(C(=O)NC1CCCCC1)c1ccnc2ccccc12 (stereo not given),-8,x,15,x,1,x
SMILES,CHO-K1 Ca antag,NTR1 ag,CHO-K1 Ca PAM,ANO1 block,M1 ag parental,TMEM16A act
CC(C)N1CCC1(C)C(=O)Nc1cccc(C#N)c1 (stereo not given),2,x,15,x,0,x
NS(=O)(=O)c1ccc(CCNC(=O)C(=O)NCC2OCCN2C(=O)c2ccc3c(c2)OCO3)cc1 (stereo not given),29*,0,-14,i,0,i
CSC12CCCN(CCC(C(C)(C)C)C1)C2=O (stereo not given),-4,x,-10,x,0,x
S=C(NCCC(c1ccccc1)c1ccccc1)Nc1ccc(Cl)cc1,12,9,13,100*,11,i
CCNC(=S)NNC(=O)c1ccc(OC)cc1,1,0,-6,i,-1,i
CN(CCc1ccccc1)C(C(=O)Nc1ccc2c(c1)OCCO2)c1ccnc2ccccc12 (stereo not given),0,x,15,x,3,x
CCSc1nnc(N2C(=O)C(O)=C(C(=O)c3ccco3)C2c2cccc(OC)c2)s1 (stereo not given),-1,0,-8,i,0,-6.9*
Nc1cccc(C#Cc2ccc3c(c2)C(=O)/C(=C/c2ccsc2)O3)c1,-10,10,14,x,0,x
CC(c1ccccc1)N1C(=O)c2ccc(C(=O)Nc3ccc(Br)cc3C(=O)O)cc2C1=O (stereo not given),4,15,-20,100*,0,i
C=CCn1c(-c2ccc(S(=O)(=O)N3CCOCC3)cc2)csc1=Nc1ccccc1,8,1,17,i,6,i
Cc1cccc2sc(NNC(=O)c3ccc(S(=O)(=O)N4CCCC(C)C4)cc3)nc12 (stereo not given),5,x,-7,25*,1,i
COc1cc(C=C2CCCC(=Cc3ccc(OCC4CO4)c(OC)c3)C2=O)ccc1OCC1CO1 (stereo not given),10,x,3,x,8,x
COC(=O)c1cccc(CSc2nc3ccccc3[nH]2)c1,-2,1,6,25*,11,i
O=C(CCn1c(=S)oc2ccccc21)Nc1ccccc1F,26*,2,-14,i,0,i
CC(=O)c1ccc(OCC(=O)OCC(=O)Nc2sccc2C(N)=O)cc1,9,2,-10,x,17*,i
COC(=O)C1C2CCC(C2)C1C(=O)OCC(=O)c1ccc(C)cc1 (stereo not given),27*,-1,-4,i,0,i
COc1cccc(NC(=O)C(C)Sc2nnc(C3CC3)n2C2CC2)c1 (stereo not given),-2,-1,15,x,0,-32*
CN(C)C(=O)CSc1nnc(-c2cc(-c3cccs3)nc3ccccc23)o1,27*,6,-2,i,1,i
CC(NS(=O)(=O)c1cccc(C(=O)N(C)Cc2ccc(N3CCOCC3)cc2)c1)c1ccccc1 (stereo not given),-23,x,-6,x,3,i
CN(CC(=O)Nc1ccc(S(=O)(=O)N2CCCC2)cc1)CC(=O)Nc1cccc(F)c1,2,0,6,i,18*,i
COc1cc(/C=C/C(=O)NNc2c(F)c(F)cc(F)c2F)ccc1OC(F)F,-7,0,6,i,1,i
CC1=C(C(=O)N(C(C)C)C(C)C)CC(CC(=O)NC2CCCC2)C(=O)N1CCC1=CCCCC1 (stereo not given),2,x,10,x,0,x
Cc1ccc([N+](=O)[O-])c(OCCN2CCCCCC2)c1,1,0,20,i,16*,i
